Laboratory results from PubChem BioAssay (NCI).
Where “and” joins values, the source holds several entries; their conditions need not be identical. Identical values can stand only once. The panel holds about 83,000 compounds, 20% with a hit somewhere; the sample as a whole holds those more often.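 Values shown are percent growth following 48 h exposure of cells in 96-well plates to a single concentration of compound; below 10 was considered active.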 Calls of active or inactive are those of the source.

Experiments:
Assay in all cases: NCI-60 one-dose screen, 48 h (100 = growth as untreated, 0 = no growth, -100 = all killed)
Details in all cases: 10 µM unless noted
NCI-H23 lung = system: NCI-H23 lung
NCI-H226 lung = system: NCI-H226 lung
NCI-H322M lung = system: NCI-H322M lung
HOP-62 NSCLC = system: HOP-62 NSCLC
NCI-H460 lung = system: NCI-H460 lung
HOP-92 NSCLC = system: HOP-92 NSCLC
NCI-H522 lung = system: NCI-H522 lung
A549/ATCC NSCLC = system: A549/ATCC NSCLC
786-0 renal = system: 786-0 renal
COLO 205 colon = system: COLO 205 colon
K-562 leukemia = system: K-562 leukemia
MALME-3M melanoma = system: MALME-3M melanoma
MDA-MB-231 breast = system: MDA-MB-231 breast
RXF 393 renal = system: RXF 393 renal
SF-268 CNS = system: SF-268 CNS
SF-295 CNS = system: SF-295 CNS
SF-539 CNS = system: SF-539 CNS
UACC-257 melanoma = system: UACC-257 melanoma
DU-145 prostate = system: DU-145 prostate
M14 melanoma = system: M14 melanoma

| Structure (SMILES) | growth (NCI-H23 lung) | growth (NCI-H226 lung) | growth (NCI-H322M lung) | growth (HOP-62 NSCLC) | growth (NCI-H460 lung) | growth (HOP-92 NSCLC) | growth (NCI-H522 lung) | growth (A549/ATCC NSCLC) | growth (786-0 renal) | growth (COLO 205 colon) | growth (K-562 leukemia) | growth (MALME-3M melanoma) | growth (MDA-MB-231 breast) | growth (RXF 393 renal) | growth (SF-268 CNS) | growth (SF-295 CNS) | growth (SF-539 CNS) | growth (UACC-257 melanoma) | growth (DU-145 prostate) | growth (M14 melanoma) |
| --- | --- | --- | --- | --- | --- | --- | --- | --- | --- | --- | --- | --- | --- | --- | --- | --- | --- | --- | --- | --- |
| CCN(CC)CCc1nc(-c2ccccc2)no1 | 83.8% (inactive) and 102% (inactive) | 85.8% (inactive) and 104% (inactive) | 100% (inactive) and 102% (inactive) | 65.2% (inactive) and 98.6% (inactive) | 102% (inactive) and 113% (inactive) | 81.5% (inactive) and 109% (inactive) | 88.5% (inactive) | 97.5% (inactive) and 103% (inactive) | 89.5% (inactive) and 101% (inactive) | 109% (inactive) | 118% (inactive) | 86.2% (inactive) and 120% (inactive) | 67.6% (inactive) and 110% (inactive) | 74.5% (inactive) and 113% (inactive) | 79.9% (inactive) and 98.3% (inactive) | 105% (inactive) and 101% (inactive) | 83.5% (inactive) and 109% (inactive) | 87.2% (inactive) and 90.3% (inactive) |  |  |
| O=c1c2ccccc2nc2n1Cc1nc3ccccc3c(=O)n1C2 | 92.2% (inactive) and 100% (inactive) | 89.5% (inactive) and 97.8% (inactive) | 97.8% (inactive) and 102% (inactive) | 114% (inactive) and 105% (inactive) | 95.1% (inactive) and 101% (inactive) | 95.3% (inactive) and 114% (inactive) | 89.9% (inactive) and 93.3% (inactive) |  | 103% (inactive) and 104% (inactive) | 111% (inactive) and 130% (inactive) | 107% (inactive) and 62.5% (inactive) | 80.1% (inactive) and 108% (inactive) | 99.2% (inactive) and 105% (inactive) | 107% (inactive) and 108% (inactive) | 87.5% (inactive) and 103% (inactive) | 105% (inactive) and 112% (inactive) | 99% (inactive) and 102% (inactive) | 98.3% (inactive) and 112% (inactive) | 96.4% (inactive) and 102% (inactive) |  |
| O=C(/C=C/c1ccccn1)c1ccccc1O | 73.9% (inactive) and 81.3% (inactive) | 93.2% (inactive) and 97.3% (inactive) | 100% (inactive) and 113% (inactive) | 79.5% (inactive) and 72.2% (inactive) | 65.2% (inactive) and 101% (inactive) | 75.5% (inactive) and 34.2% (inactive) | 67.8% (inactive) and 28.4% (inactive) | 55.3% (inactive) and 79.7% (inactive) | 90.6% (inactive) and 91.4% (inactive) | 63.6% (inactive) and 65.4% (inactive) |  | 70.1% (inactive) and 107% (inactive) | 70.4% (inactive) and 95.9% (inactive) | 31.8% (inactive) and 56.4% (inactive) | 72.4% (inactive) and 61.6% (inactive) | 68.9% (inactive) and 91.6% (inactive) | 42.1% (inactive) and 80.9% (inactive) | 49.9% (inactive) and 84.9% (inactive) | 76.4% (inactive) and 71% (inactive) | 72.5% (inactive) and 82.3% (inactive) |
| O=C(CCc1ccc(O)cc1)N/N=C/c1cc(Br)ccc1O | 61.4% (inactive) | 95.1% (inactive) | 38.9% (inactive) | 62.7% (inactive) | 29.7% (inactive) | 80.7% (inactive) | 77.5% (inactive) | 47.6% (inactive) | 42% (inactive) | 92% (inactive) | 15.4% (inactive) | 87.1% (inactive) | 59.7% (inactive) | 76.6% (inactive) | 48.3% (inactive) |  | 39.9% (inactive) | 55.5% (inactive) | 63.2% (inactive) | 39.9% (inactive) |
| O=C1C2=C(C(=O)c3ccccc31)C(O)(S(=O)(=O)O)C(O)(S(=O)(=O)O)C1N=CC=CC21 (centres undefined) | 31.8% (inactive) and 20.8% (inactive) | 57% (inactive) and 68.1% (inactive) | 44.8% (inactive) and 16.8% (inactive) | 42.1% (inactive) and 41.9% (inactive) | 12.2% (inactive) and 4.17% (active) | -2.69% (active) | 24.8% (inactive) and -11.8% (active) |  | 32.7% (inactive) and 20.3% (inactive) | 50.3% (inactive) | 13.5% (inactive) and 40% (inactive) | 73% (inactive) and 62.1% (inactive) | 58.3% (inactive) and 47.6% (inactive) | 76.7% (inactive) and 58.1% (inactive) | 52.2% (inactive) and 36.5% (inactive) | 6.52% (active) and 15.4% (inactive) | 25.4% (inactive) and 20.8% (inactive) | 71.4% (inactive) and 35.3% (inactive) | 64.2% (inactive) and 48% (inactive) | 42.9% (inactive) |
| NC(=S)NN=C1CCC(C2CCCCC2)CC1 (centres undefined) | 103% (inactive) and 94.1% (inactive) | 89.1% (inactive) and 73% (inactive) | 95.9% (inactive) and 88.2% (inactive) | 113% (inactive) and 111% (inactive) | 106% (inactive) and 108% (inactive) | 95.7% (inactive) and 92.3% (inactive) | 52.2% (inactive) and 47.2% (inactive) | 94% (inactive) and 99.5% (inactive) | 96.7% (inactive) and 91.9% (inactive) | 102% (inactive) and 95% (inactive) | 89.9% (inactive) and 89.5% (inactive) | 90.6% (inactive) | 94.6% (inactive) and 93.6% (inactive) | 92.3% (inactive) and 92.9% (inactive) | 89.9% (inactive) and 102% (inactive) | 93% (inactive) and 87.7% (inactive) | 97.1% (inactive) and 82.8% (inactive) | 66.4% (inactive) and 66.9% (inactive) | 96.7% (inactive) and 103% (inactive) | 92.2% (inactive) and 85% (inactive) |
| NC(=O)c1ccccc1OCC(O)CO (centres undefined) | 110% (inactive) | 95.8% (inactive) | 110% (inactive) | 101% (inactive) | 103% (inactive) | 117% (inactive) | 98.4% (inactive) |  | 103% (inactive) | 114% (inactive) | 107% (inactive) | 115% (inactive) | 103% (inactive) | 98.9% (inactive) | 105% (inactive) | 83.1% (inactive) | 90.2% (inactive) | 97.9% (inactive) | 114% (inactive) | 112% (inactive) |
| Nc1ccc2[nH]c(-c3ccccc3)cc(=O)c2c1 | 98.3% (inactive) | 101% (inactive) | 97.5% (inactive) | 96.8% (inactive) | 97.4% (inactive) |  | 71.3% (inactive) | 102% (inactive) | 96.6% (inactive) |  |  | 80.4% (inactive) | 100% (inactive) | 89.9% (inactive) | 90.7% (inactive) | 93.5% (inactive) | 88.5% (inactive) | 79.8% (inactive) | 101% (inactive) | 70.6% (inactive) |
| CCCCCCCCCCCCOc1ccccc1C=O | 100% (inactive) | 95.4% (inactive) | 114% (inactive) | 85.3% (inactive) | 102% (inactive) |  | 91.3% (inactive) |  | 109% (inactive) | 109% (inactive) | 83.7% (inactive) |  | 102% (inactive) | 110% (inactive) | 97.5% (inactive) | 99% (inactive) | 102% (inactive) | 96.8% (inactive) | 111% (inactive) | 101% (inactive) |
| Cc1c(Cl)cccc1NCN1C(=O)c2ccccc2C1=O | 102% (inactive) | 98.7% (inactive) | 99.8% (inactive) | 101% (inactive) | 108% (inactive) |  | 81.1% (inactive) |  | 103% (inactive) | 105% (inactive) | 109% (inactive) | 104% (inactive) | 121% (inactive) | 107% (inactive) | 107% (inactive) | 102% (inactive) | 102% (inactive) | 100% (inactive) | 115% (inactive) | 110% (inactive) |
